Screening results: PubChem BioAssay, The Scripps Research Institute Molecular Screening Center
Compounds with a hit are over-represented: about 4.1% of the library has one in this group of screens.
DAX1 inh-1 = NR0B1 (DAX1) inhibition; HEK293 Gal4-DAX1 luciferase reporter, luminescence; inhibition, % at 6.75 µM; 340,000 compounds, 0.99% hits; P51843;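 active = inhibition above the mean over all tested compounds plus 3 SD, cut at about 4.2% in these data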;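 note: inhibition shows as a rise in luminescence from relieved DAX1 repression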
Target sequence (P51843 207-470 limits assumed): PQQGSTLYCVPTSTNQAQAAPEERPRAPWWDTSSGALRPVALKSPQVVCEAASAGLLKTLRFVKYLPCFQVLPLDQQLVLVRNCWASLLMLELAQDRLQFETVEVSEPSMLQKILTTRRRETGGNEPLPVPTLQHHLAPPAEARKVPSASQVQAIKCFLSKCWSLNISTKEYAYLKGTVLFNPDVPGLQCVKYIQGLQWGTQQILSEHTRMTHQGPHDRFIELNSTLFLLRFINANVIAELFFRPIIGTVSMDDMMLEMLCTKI
ssDAF-12 act = activators of S. stercoralis DAF-12 nuclear receptor; HEK293 ssDAF-12/GRIP1 lit1-tk-luc reporter, luminescence; % of 3 µM dafachronic acid response; activation, % at 6.8 µM; 370,000 compounds, 1% hits;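 active = activation above the mean over all tested compounds plus 3 SD, cut at about 0.9% in these data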
DAX1 inh-2 = inhibitors of DAX1 repression of SF-1 activated StAR promoter; HEK293T StAR-luciferase reporter, SF-1/DAX-1 repression relief; inhibition, % at 6.8 µM; 370,000 compounds, 1.1% hits; AID 652010;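 active = inhibition above the mean over all tested compounds plus 3 SD, cut at about 3.6% in these data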;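 note: higher inhibition means more luminescence from relief of DAX-1 repression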
hcDAF12 agonist = activators of H. contortus DAF-12 nuclear receptor; HEK293 hcDAF-12 lit1-tk-luc reporter, luminescence; 0% DMSO, 100% Δ7-dafachronic acid; activation, % at 6.8 µM; 370,000 compounds, 1.4% hits; AID 652067;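 active = activation above the mean of all tested compounds plus 3 SD, cut at about 5.5% in these data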
hgDAF-12 ag = hgDAF-12 agonism, primary luciferase screen; HEK293 GAL4-hgDAF12 UAS-luciferase reporter, agonist luminescence; normalized to butyrate control; activation, % at 6.8 µM; 370,000 compounds, 1.8% hits; AID 687014;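 active = activation above a cutoff set at the mean of all screened compounds plus 3 SD, cut at about 10% in these data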
A number is an active result.

What do the screens show for `Cc1cc(C)c2cc(C(=O)N3CCC(N4CCCCC4)CC3)[nH]c2c1`?
DAX1 inh-1: inactive; ssDAF-12 act: inactive; DAX1 inh-2: 4.3; hcDAF12 agonist: inactive; hgDAF-12 ag: inactive

What do the screens show for `Clc1ccc(SCc2cn3ccsc3n2)cc1`?
DAX1 inh-1: inactive; ssDAF-12 act: inactive; DAX1 inh-2: inactive; hcDAF12 agonist: inactive; hgDAF-12 ag: 11

What do the screens show for `Cc1[nH]nc2c1C(c1ccc(F)cc1)N(c1ccccc1)C2=O` (centres undefined)?
ssDAF-12 act: inactive; DAX1 inh-2: inactive; hcDAF12 agonist: inactive; hgDAF-12 ag: inactive

Results for CC1CCCCN1C(=O)Nc1ccccc1Cl (centres undefined) ?
DAX1 inh-1: 5.1; ssDAF-12 act: inactive; DAX1 inh-2: inactive; hcDAF12 agonist: inactive; hgDAF-12 ag: inactive

Results for CCOC(=O)[C@]12CCCCC/C=C\1N(CCc1ccc(Cl)cc1)C(=O)[C@H]2CC(=O)N1CCC(c2ccccc2)CC1 ?
ssDAF-12 act: inactive; DAX1 inh-2: inactive; hcDAF12 agonist: inactive; hgDAF-12 ag: inactive

What do the screens show for `Cc1nn(C)cc1/C=N/NC(=O)c1ccco1`?
DAX1 inh-1: 4.9; ssDAF-12 act: inactive; DAX1 inh-2: inactive; hcDAF12 agonist: inactive; hgDAF-12 ag: inactive

Results for O=C(NCc1ccccc1Cl)O[C@H]1CC[C@@]23CCCN2C(=O)CCC[C@H]3C1 ?
ssDAF-12 act: inactive; hcDAF12 agonist: inactive; hgDAF-12 ag: inactive

Results for C/C(C=NNC(=O)c1cc(-c2ccc(Cl)cc2)n[nH]1)=C\c1ccccc1 ?
ssDAF-12 act: inactive; DAX1 inh-2: inactive; hcDAF12 agonist: inactive; hgDAF-12 ag: inactive

Results for COc1cc(NC(=O)c2cc3sccc3n2C)cc(OC)c1 ?
DAX1 inh-1: inactive; ssDAF-12 act: inactive; DAX1 inh-2: inactive; hcDAF12 agonist: 6.0; hgDAF-12 ag: inactive

How did COc1cc(C(=O)NC2CCN(C)CC2)ccc1Nc1ncc2c(n1)N(C1CCCCC1)CCC(=O)N2C do in these assays?
DAX1 inh-1: inactive; ssDAF-12 act: inactive; DAX1 inh-2: inactive; hcDAF12 agonist: inactive; hgDAF-12 ag: inactive

How did CCN(CC)CCn1c(C)nc2ccccc21 do in these assays?
DAX1 inh-1: 4.3; ssDAF-12 act: inactive; DAX1 inh-2: inactive; hcDAF12 agonist: inactive; hgDAF-12 ag: inactive

What do the screens show for `Cc1ccc(NC(=O)NC2CCCCC2)cc1Cl`?
DAX1 inh-1: inactive; ssDAF-12 act: inactive; DAX1 inh-2: inactive; hcDAF12 agonist: inactive; hgDAF-12 ag: 12

Results for COc1ccc2cc(-c3cn(C(=O)N(c4ccccc4)c4ccccc4)nn3)ccc2c1 ?
ssDAF-12 act: inactive; hcDAF12 agonist: inactive; hgDAF-12 ag: inactive

Results for C#CCSc1nnc(-c2cccc3ccccc23)o1 ?
DAX1 inh-1: inactive; ssDAF-12 act: 1.7; DAX1 inh-2: inactive; hcDAF12 agonist: inactive; hgDAF-12 ag: inactive

How did C=CCN(C(=O)[C@@H](C)[C@@H](O)c1ccc(C(C)=O)cc1)c1ccccc1 do in these assays?
ssDAF-12 act: inactive; DAX1 inh-2: inactive; hcDAF12 agonist: inactive; hgDAF-12 ag: inactive

Results for CC(C)OC(=O)CSc1nnc(-c2ccc(C(C)(C)C)cc2)n1N ?
DAX1 inh-1: 5.0; ssDAF-12 act: inactive; DAX1 inh-2: inactive; hcDAF12 agonist: inactive; hgDAF-12 ag: inactive

Results for Cn1cc(C2(C)CCOc3ccccc32)c2ccccc21 (centres undefined) ?
ssDAF-12 act: inactive; DAX1 inh-2: inactive; hcDAF12 agonist: inactive; hgDAF-12 ag: inactive

How did CCC(C)(C)C(=O)Nc1nnc(CCc2ccccc2)s1 do in these assays?
DAX1 inh-1: 4.7; ssDAF-12 act: inactive; DAX1 inh-2: inactive; hcDAF12 agonist: inactive; hgDAF-12 ag: 11

How did CCCCc1c(C)c2ccc(OCC(C)=O)cc2oc1=O do in these assays?
DAX1 inh-1: inactive; ssDAF-12 act: inactive; DAX1 inh-2: inactive; hcDAF12 agonist: inactive; hgDAF-12 ag: 11.4

How did Cc1ccc(CN2CCN(CCC(C)C)C(CCO)C2)s1 (centres undefined) do in these assays?
DAX1 inh-1: inactive; ssDAF-12 act: inactive; DAX1 inh-2: inactive; hcDAF12 agonist: inactive; hgDAF-12 ag: inactive

Results for Oc1ccc(/C=N/Nc2nccnc2Cl)cc1 ?
DAX1 inh-1: inactive; ssDAF-12 act: inactive; DAX1 inh-2: inactive; hcDAF12 agonist: inactive; hgDAF-12 ag: 12
